Source: PubChem
VHR inh color: VHR1 (DUSP3) phosphatase inhibition; P51452; recombinant VHR phosphatase, colorimetric substrate read-out; AID 1992; inhibition, % at 20 µM; 0.7% of 50,000 active; in the data active = inhibition above about 60%
Target sequence (P51452 whole entry, looked up): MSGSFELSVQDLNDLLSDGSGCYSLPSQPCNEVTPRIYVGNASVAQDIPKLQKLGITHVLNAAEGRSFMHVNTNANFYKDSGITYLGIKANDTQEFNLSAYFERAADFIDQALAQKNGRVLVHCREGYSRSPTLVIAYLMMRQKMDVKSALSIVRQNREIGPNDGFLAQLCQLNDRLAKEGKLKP
Of the large screens only hits and unclear results are named; the others gave an inactive call. Only a selection was taken, and hits are over-represented in it overall.

O=C(NCCN1CCNCC1)C(=O)NCc1ccco1	none
COc1ccccc1/C=C1/SC(=O)N(CNc2cccc([N+](=O)[O-])c2)C1=O	none
O=C(Cn1cc(C=C2C(=O)NC(=S)NC2=O)c2ccccc21)Nc1ccccc1	none
COC(=O)c1c(N)sc2c1CCCC2	none
CC(C)(C)NCCCCOc1ccc2ccccc2c1	none
CC(C)OC(=O)c1c(NC(=O)c2ccccc2F)sc2c1CCCCC2	none
O=C(COc1ccc(Cl)cc1)N1CCN(C(=O)COc2ccc3ccccc3c2)CC1	none
CC(C)CC(=O)N1CCN(Cc2c[nH]c3ccccc23)CC1	none
O=C(Nc1cccc(Cl)c1)C1CC(=O)N(c2ccc(Br)cc2)C1 (centres undefined)	none
CCOC(=O)C1=NNC(C(=O)c2ccc(OC)cc2)C1c1ccccc1Cl (centres undefined)	VHR inh color 104.7
Cc1cccc(N2C(=O)NC(=O)/C(=C/c3cccn3-c3ccc([N+](=O)[O-])cc3)C2=O)c1	none
COc1ccc(/C=C/C(=O)Nc2ccc(Cl)c3c2C(=O)c2ccccc2C3=O)cc1	none
Cc1ccc(S(=O)(=O)N2CCN(C(=O)c3cccnc3)CC2)cc1	none
O=C1CC(N2CCC(Cc3ccccc3)CC2)C(=O)N1c1cccc(Br)c1 (centres undefined)	none
Cc1cc(C)n(S(=O)(=O)c2ccc(Br)cc2)n1	none
COCCOC(=O)c1ccc(NC(=O)C(C)Oc2ccc(Cl)cc2C)cc1 (centres undefined)	none
COc1ccccc1N1C(=O)NC(=O)/C(=C\c2cc3ccccc3n2C)C1=O	none
CCOc1ccc(N2C(=O)/C(=C/c3ccco3)C(=O)NC2=S)cc1	VHR inh color 80
Cc1cc(/C=N\Nc2ccc([N+](=O)[O-])cn2)c(C)n1-c1ccc(O)cc1	VHR inh color 85
O=C(Nc1ncc(Cc2ccc(F)cc2)s1)c1ccccc1Br	none
COc1cccc(N2C(=O)CC(N3CCCCC3)C2=O)c1 (centres undefined)	VHR inh color 101
COC(=O)c1c(-c2cccc(C)c2)csc1N	VHR inh color 93.6
C=CCN1C(=O)NC(=O)/C(=C\c2ccc(OCc3ccc(Cl)cc3)c(OC)c2)C1=O	none
O=C1NC(=S)N/C1=C/c1ccc(-c2cccc(Cl)c2Cl)o1	none
COc1ccc(C(=O)Nc2ccccc2CO)cc1OC	none
COc1ccccc1NC(=O)CCN1C(=O)S/C(=C/c2ccc(OC)c(OC)c2)C1=O	none
COc1ccccc1C1/C(=C(/O)c2ccccc2)C(=O)C(=O)N1c1cccc([N+](=O)[O-])c1 (centres undefined)	none
Cc1ccc(C2=C/C(=C\c3cc([N+](=O)[O-])ccc3Cl)C(=O)O2)cc1	none
Cc1ccc(/C=C(\C#N)c2nc(-c3ccc(C)c(C)c3)cs2)o1	none
O=C1/C(=C/c2ccccc2[N+](=O)[O-])SC(=S)N1c1cccc(C(F)(F)F)c1	none
CCCCOc1ccc(C(=O)Nc2sc(C)c(CC)c2C(N)=O)cc1	VHR inh color 70
COc1ccc(-c2cc(C(=O)NCCc3ccccc3)c3ccccc3n2)c(OC)c1	VHR inh color 102.4
CCOC(=O)c1c(NC(=O)c2ccc(C)c([N+](=O)[O-])c2)sc(C(=O)Nc2ccccc2OC)c1C	VHR inh color 116
Cc1ccccc1S(=O)(=O)N=C1C=CC(=O)C(Cl)=C1	none
CCOC(=O)/C(C#N)=N/Nc1ccc(NC(=O)c2ccc(N/N=C(\C#N)C(=O)OCC)cc2)cc1	none
COc1ccc(-n2nc3cc(C)c(NC(=O)c4cc(Cl)ccc4OC)cc3n2)cc1	VHR inh color 110
O=C(O)C(Cc1ccccc1)N1C(=O)/C(=C/c2ccccc2Cl)SC1=S (centres undefined)	none
Cc1cc(Cl)ccc1NC(=O)C(=O)NC(C)C	none
CCOc1ccccc1NC(=O)C1C2CCC3C(CCC21)C3(Cl)Cl (centres undefined)	VHR inh color 119.3
CCO/C=N/C1=C(C#N)C(c2ccccc2)C2=C(CC(C)(C)CC2=O)O1 (centres undefined)	none
COc1ccc(N(CC(=O)NCc2ccccc2)S(=O)(=O)c2ccc(C)cc2)c(OC)c1	none
Cc1ccc(S(=O)(=O)/N=C2\C=C(Sc3ncn[nH]3)C(=O)c3ccccc32)cc1	VHR inh color 63.5
O=C(O)c1cccc(-c2ccc(/C=N/Nc3ccc([N+](=O)[O-])cn3)o2)c1	VHR inh color 90.4
Cc1ccc(C2=CC(=O)N(c3cccc(C(F)(F)F)c3)C2=O)cc1	none
C=CCN1C(=O)/C(=C\c2ccc(-c3ccc(Br)cc3)o2)C(=O)NC1=S	none
O=C1NC(=O)C(=Cc2ccc(-c3ccc([N+](=O)[O-])cc3Cl)o2)C(=O)N1	none
CCOc1ccc(Nc2nc(-c3ccccn3)cs2)cc1	none
Cc1ccc(-c2csc(Nc3ccc(O)cc3)n2)c(C)c1	none
Clc1cccc(-c2nc3ccccc3[nH]2)c1	none
COc1cccc(N(CC(=O)Nc2ccc(I)cc2)S(=O)(=O)c2ccccc2)c1	none
Cc1ccc(-c2ccccc2)n1-c1ccc(Cl)c(C(=O)O)c1	none
Cc1cc(/C=N/NC(=O)CC#N)c(C)n1-c1ccc(N(C)C)cc1	none
Oc1ccccc1/C=N/Nc1c(Cl)cc(Cl)cc1Cl	none
O=c1[nH]c(=O)n(-c2ccccc2Cl)c(O)c1C=C1C=CC=N1	none
Cn1cccc1/C=C1/C(=O)NC(=S)N(c2ccc(Cl)cc2)C1=O	VHR inh color 70
COc1ccccc1-c1cc(C(=O)O)c2ccccc2n1	none
CCC(C)C(=O)N1c2cc(C)ccc2-c2c(ssc2=S)C1(C)C (centres undefined)	none
COc1ccc(NC(=O)C2=C(C)NC(=O)NC2c2cccc(OC)c2)cc1 (centres undefined)	none
Cc1nc2ncccn2c1-c1csc(Nc2cccc(O)c2)n1	none
O=S(=O)(NCc1ccc2c(c1)OCO2)c1ccc(Cl)cc1Cl	none
O=C(COc1ccc(Cl)cc1Cl)NCCCOCC(=O)Oc1ccc(Cl)cc1Cl	VHR inh color 104.5
CC1(C)C(c2ccco2)=[N+]([O-])C2(CCCCCC2=O)N1O (centres undefined)	none
COc1cc(OC)cc(C(=O)Nc2cc(C(F)(F)F)cc(C(F)(F)F)c2)c1	none
O=C(N=Nc1c(O)n(CN2CCCC2)c2ccccc12)c1cccnc1	none
CCOc1ccccc1-n1c(O)c(C=C2C=CC=N2)c(=O)[nH]c1=O	none
Cc1ccsc1/C=C1\SC(=S)N(CC(C)C)C1=O	none
Cc1cc(/C=N\Nc2ccc([N+](=O)[O-])cn2)c(C)n1-c1ccc(C(=O)O)cc1	none
Cc1cc(/C=C2\C(=O)NC(=S)N(c3ccc(Cl)cc3)C2=O)c(C)n1C	none
Cc1ccc(S(=O)(=O)NCCOc2ccccc2Cl)cc1[N+](=O)[O-]	none
Cc1nn(C(=O)c2ccccc2)c(C)c1Sc1ccc([N+](=O)[O-])cc1	none
Cc1c(Cl)ccc2c1NC(C(=O)O)C1CC=CC21 (centres undefined)	VHR inh color 84.2
O=[N+]([O-])c1ccc(S(=O)(=O)N/N=C/c2ccc3c(c2)OCO3)cc1	none
COc1ccc(S(=O)(=O)N(CC(=O)NCc2ccc(Cl)cc2)c2cc(C)cc(C)c2)cc1OC	none
COc1ccc(O)c(CN2CCN(Cc3ccc([N+](=O)[O-])cc3)CC2)c1	none
CCOc1cccc(C(=O)Nc2cc(-c3nc4ccccc4[nH]3)ccc2C)c1	none
CC1CCN(S(=O)(=O)c2ccc(NC(=S)Nc3ccccc3)cc2)CC1	none
CCc1c(C)c2cc([N+](=O)[O-])c(O)c(C)c2oc1=O	none
CCOc1ccccc1/C=N\n1c(C)nnc1C	none
O=C(CC1CCCCC1)Nc1ccccc1	VHR inh color 96.8
CN1C(=O)/C(=C/c2ccc(-c3ccc([N+](=O)[O-])cc3)o2)SC1=S	none
Cc1ccc([N+](=O)[O-])cc1/C=C1/C=C(c2ccccc2)OC1=O	VHR inh color 95.8
CCCCN(CCCC)C(=O)c1ccc(Cl)c([N+](=O)[O-])c1	none
CC(=O)Nc1cc(-c2ccc(Cl)cc2)nn1-c1ccccc1	none
CCc1ccc(N2C(=O)/C(=C/c3ccc(I)o3)C(=O)NC2=S)cc1	none
Cc1cc(C)c2nc3s/c(=C\c4ccccc4)c(=O)n3c2c1	none
